Laboratory results from PubChem BioAssay (NCATS).
Records with an inconclusive call do not appear. A number with no mark means an inactive call. Calls of active or inactive are those of the source. The call rests on the fitted dose curve; in most records, active means well fitted cell-killing curve with a large enough effect; inconclusive means small, poorly fitted or top-dose-only effect; inactive means flat fitted curve, though single readings scatter.

Test: qHTS of pediatric cancer cell lines to identify multiple opportunities for drug repurposing: Primary screen for BT-37 cells (AID 1347094);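 on activity change, negative = cytotoxic: plate controls were DMSO for no effect and bortezomib for full effect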
Settings: BT-37 viability, CellTiter-Glo luminescence, 48 h; series mostly up to 57.3 µM; activity change, negative = cytotoxic: at the top concentration
Procedure, shortened: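 Phenotypic viability qHTS, 48 h compound exposure, CellTiter-Glo luminescence read-out; multi-concentration dosing so that potency and efficacy derive directly from the primary screen's curves.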
Potency means the concentration at half of the fitted maximal effect.

SMILES | activity change, negative = cytotoxic | Potency
CCN(CC)CCNC(=O)COc1ccc(Cl)cc1 | 2.72% | –
Cc1onc(-c2c(Cl)cccc2Cl)c1C(=O)N[C@@H]1C(=O)N2[C@@H]1SC(C)(C)[C@@H]2C(=O)O | 13.6% | –
CC(C)(C)NC(=O)[C@@H]1CN(Cc2cccnc2)CCN1C[C@@H](O)C[C@@H](Cc1ccccc1)C(=O)N[C@H]1c2ccccc2C[C@H]1O | 4.49% | –
C=CCc1ccc(O)c(OC)c1 | 9.27% | –
NCCc1ccn[nH]1 | 4.83% | –
OC[C@H]1O[C@H](O[C@]2(CCl)O[C@H](CCl)[C@@H](O)[C@@H]2O)[C@H](O)[C@@H](O)[C@H]1Cl | 2.47% | –
COc1c2occc2c(OC)c2c(=O)cc(C)oc12 | 11.4% | –
COc1cc2c(cc1OC)[C@@H]1CC(=O)[C@@H](CC(C)C)CN1CC2 | 5.03% | –
C[C@H](CCC(=O)O)[C@H]1CC[C@H]2[C@@H]3C(=O)C[C@@H]4CC(=O)CC[C@]4(C)[C@H]3CC(=O)[C@]12C | 28% | –
C[C@@H]1C[C@H]2[C@@H]3CCC4=CC(=O)C=C[C@]4(C)[C@@]3(F)[C@@H](O)C[C@]2(C)[C@H]1C(=O)CO | 11.1% | –
CN(C)CC/C=C1/c2ccccc2COc2ccc(CC(=O)O)cc21 | 8.72% | –
C/C=C/c1ccc(OC)cc1 | 9.55% | –
CN=C(NC#N)Nc1ccc(C2=NNC(=O)CC2C)cc1 (stereo unspecified) | 1.75% | –
CCC(C(=O)OCCN(CC)CC)c1ccccc1 (stereo unspecified) | 8.46% | –
CC(=O)Oc1ccc(C(=C2CCCCC2)c2ccc(OC(C)=O)cc2)cc1 | 1.06% | –
O=C(Nc1ccc(Cl)c(Cl)c1)C1CC1 | 4.17% | –
CCC(=O)c1c(O)cc(O)cc1O | 3.61% | –
Cc1cccn2c(=O)c(-c3nnn[nH]3)cnc12 | 4.51% [at 20.1 µM] | –

SMILES | activity change, negative = cytotoxic | Potency
CC1(C)O[C@@H]2C[C@H]3[C@@H]4C[C@H](F)C5=CC(=O)CC[C@]5(C)[C@H]4[C@@H](O)C[C@]3(C)[C@]2(C(=O)CO)O1 | 17.7% | –
C[C@]12CC[C@H]3[C@@H](CCC4=CC(=O)CC[C@@]43C)[C@@H]1CC[C@@H]2C(=O)CO | -8.8% | –
Cc1c(C(N)=O)cc([N+](=O)[O-])cc1[N+](=O)[O-] | -8.06% | –
Cc1c(C(C)C)c(=O)n(-c2ccccc2)n1C | 0.307% | –
CC(=O)OCC(=O)[C@@]1(O)[C@H](C)C[C@H]2[C@@H]3CCC4=CC(=O)C=C[C@]4(C)[C@@]3(F)[C@@H](O)C[C@@]21C | 8.74% | –
OCc1ccccc1O | 11.7% | –
CCN1CCCC1=O | 11.2% | –
OC[C@H]1O[C@@H](n2cnc3c(=S)nc[nH]c32)[C@H](O)[C@@H]1O | – | 389 nM (active)
CCOC(=O)c1cccc(N)c1 | 20.8% | –
CC(=O)[C@H]1CC[C@H]2[C@@H]3C[C@H](C)C4=CC(=O)CC[C@]4(C)[C@H]3[C@@H](O)C[C@]12C | -3.41% | –
NCCCC[C@H](N[C@@H](CCc1ccccc1)C(=O)O)C(=O)N1CCC[C@H]1C(=O)O | 5.44% | –
Cc1cc(O)c(C(C)C)cc1Cl | -6.37% | –
COc1cc(/C=C/C(=O)O[C@H]2CC[C@]34C[C@]35CC[C@]3(C)[C@@H]([C@H](C)CCC=C(C)C)CC[C@@]3(C)[C@@H]5CC[C@H]4C2(C)C)ccc1O | -17.6% | –
CC1(C)O[C@@H]2C[C@H]3[C@@H]4CCC5=CC(=O)CC[C@]5(C)[C@@]4(F)[C@@H](O)C[C@]3(C)[C@]2(C(=O)CCl)O1 | 3.68% | –
Nc1ccc(C(=O)O)cc1 | 12.2% | –
CN1CCN(C(c2ccccc2)c2ccccc2)CC1 | -2.11% | –
CC1(C)O[C@@H]2C[C@H]3[C@@H]4C[C@H](F)C5=CC(=O)C=C[C@]5(C)[C@H]4[C@@H](O)C[C@]3(C)[C@]2(C(=O)CO)O1 | -1.62% | –
Nc1nc2ncc(CNc3ccc(C(=O)N[C@@H](CCC(=O)O)C(=O)O)cc3)nc2c(=O)[nH]1 | 11.2% | –
